Data as given in PubChem BioAssay (NCI).
The panel holds about 79,000 compounds, 15% with a hit somewhere; the sample as a whole holds those more often. Unmarked numbers belong to inactive results. Calls of active or inactive are those of the source. Cut-off read from the data, not from the text of the source: active = growth inhibition above about 70%; inactive = the rest.

Tests used:
[1] = NCI Yeast Anticancer Drug Screen. Data for the rad50 strain (AID 155);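 note: 0% = growth of vehicle-only cultures of the same strain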; details: S. cerevisiae rad50 strain growth inhibition, stronger effect = higher value
Procedure, shortened: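 Cells are treated with compound, grown, and their growth is then scored against vehicle-only cultures of the same repair-deficient yeast strain.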

[2] = NCI Yeast Anticancer Drug Screen. Data for the mec2-1 strain (AID 157); details: S. cerevisiae mec2-1 strain, stronger effect = higher value
Procedure, shortened: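 Growth inhibition is read against vehicle-treated controls after compound exposure of the mec2-1 yeast strain, which is defective in DNA damage repair or cell cycle control.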

[3] = NCI Yeast Anticancer Drug Screen. Data for the sgs1 mgt1 strain (AID 161);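 note: 0% = growth of cultures given vehicle only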; details: S. cerevisiae sgs1 mgt1 strain, stronger effect = higher value
Procedure, shortened: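 Percent growth inhibition was derived by comparing compound-exposed mutant yeast with vehicle-exposed cultures. The strain carries alterations in DNA damage repair.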

[4] = NCI Yeast Anticancer Drug Screen. Data for the cln2 rad14 strain (AID 165);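 note: 0% = growth equal to vehicle treated cultures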; details: S. cerevisiae cln2 rad14 strain, stronger effect = higher value
Procedure, shortened: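 Growth inhibition, relative to vehicle-treated controls, is the read-out. The test organism is a yeast strain with defined genetic alterations, cln2 rad14.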

[5] = NCI Yeast Anticancer Drug Screen. Data for the bub3 strain (AID 167); details: S. cerevisiae bub3 mutant strain, stronger effect = higher value
Procedure, shortened: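 Part of a panel of yeast mutants defective in DNA damage repair or cell cycle regulation. Each strain is grown with compound, and inhibition is calculated relative to solvent-treated cultures.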

[6] = NCI Yeast Anticancer Drug Screen. Data for the mlh1 rad18 strain (AID 175); details: S. cerevisiae mlh1 rad18 strain growth inhibition, stronger effect = higher value
Procedure, shortened: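 Cells of a genetically altered yeast strain, deficient in DNA damage repair, were treated with compound. Their growth was then compared with that of vehicle-treated cultures to give inhibition.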

[7] = at 5.0 µM (retest, dose inferred, filed as 0.5)
[8] = at 50.0 µM (retest, dose inferred, filed as 5.0)

Structure (SMILES)	growth inhibition [1, 7]	growth inhibition [1, 8]	growth inhibition ([1]; at 50.0 µM)	growth inhibition [2, 7]	growth inhibition [2, 8]	growth inhibition ([2]; at 50.0 µM)	growth inhibition [3, 7]	growth inhibition [3, 8]	growth inhibition ([3]; at 50.0 µM)	growth inhibition [4, 7]	growth inhibition [4, 8]	growth inhibition ([4]; at 50.0 µM)	growth inhibition [5, 7]	growth inhibition [5, 8]	growth inhibition ([5]; at 50.0 µM)	growth inhibition [6, 7]	growth inhibition [6, 8]	growth inhibition ([6]; at 50.0 µM)
O=C(c1ccc(Cl)c([N+](=O)[O-])c1)c1ccc(Cl)c([N+](=O)[O-])c1	21%	93% (active)	59%	12%	94% (active)	93.4% (active)	13%	90% (active)	85% (active)	1%	80% (active)	39.5%	-8%	95% (active)	96.2% (active)	24%	96% (active)	96.7% (active)
O=S(=O)(NC1CCCCC1)c1ccc2c(c1)OCCOCCOCCOCCO2	7%	22%	40.3%	9%	37%	23.8%	0%	63%	70.7% (active)	-7%	39%	36%	-24%	53%	73.2% (active)	5%	31%	65.5%
O=S(=O)(Nc1ccccc1)c1ccccc1C#Cc1ccccc1	-3%	91% (active)	89.8% (active)	-2%	92% (active)	79.2% (active)	10%	93% (active)	86.9% (active)	-70%	92% (active)	74.3% (active)	2%	64%	89.8% (active)	3%	95% (active)	91.5% (active)
Cc1nc(-c2cccc(Cl)c2)oc1-c1ccccc1	2%	78% (active)	28.4%	8%	78% (active)	27.8%	17%	85% (active)	40.2%	1%	80% (active)	53.4%	-3%	76% (active)	47.8%	4%	76% (active)	58.5%
c1ccc(Oc2ccc(Nc3c4ccccc4nc4ccccc34)cc2)cc1	85% (active)	57%	45.9%	4%	70% (active)	30%	17%	84% (active)	76.2% (active)	3%	62%	31.9%	-4%	81% (active)	28.6%	13%	91% (active)	27.1%
Cc1ccc(C)c(NC(=O)/C(=N\NC(N)=S)C(C#N)c2ccccc2)c1 (configuration not stated)	5%	13%	-14.3%	6%	6%	12.8%	2%	12%	15.6%	-1%	-4%	28%	10%	2%	5.75%	1%	6%	69.2%
CCCc1nc2ccccc2c(=O)n1/N=C/c1ccccc1O	4%	-5%	44.2%	-1%	-1%	47.9%	4%	-1%	72.4% (active)	-4%	-2%	53.8%	-2%	-2%	82.5% (active)	-2%	2%	71% (active)
CC(C)OC(=O)c1ccc(NC(=O)CCl)cc1	0%	-1%	66.7%	-1%	5%	59.8%	3%	-8%	79.1% (active)	-1%	5%	31.9%	-4%	-2%	61%	-5%	6%	76.2% (active)
Cc1cccc(N2CCN(CC(O)COc3ccc4ccccc4c3)CC2)c1 (configuration not stated)	-6%	-7%	80.7% (active)	13%	18%	72.1% (active)	-3%	12%	97.7% (active)	-4%	-6%	60.1%	-5%	4%	41.1%	26%	28%	90% (active)
C=CCNC(=O)NC(=O)CSC1=NNC2(C(=O)N1)c1ccccc1-c1ccccc12	-4%	74% (active)	85.2% (active)	-21%	65%	78.7% (active)	-11%	85% (active)	87.1% (active)	2%	82% (active)	85.7% (active)	-16%	91% (active)	86.5% (active)	-6%	88% (active)	86.7% (active)
CCOC(=O)Nc1cc(NC(C)/C(=N/O)c2ccccc2)c([N+](=O)[O-])c(N)n1 (configuration not stated)	-18%	97% (active)	42.6%	-5%	47%	59.5%	1%	69%	47.5%	-21%	98% (active)	24.9%	-10%	87% (active)	62.1%	-5%	82% (active)	44.2%
COc1cc(OC(C)C)cc2c1C(=O)C(C(O)(O)C(F)(F)F)=CC2=O	0%	84% (active)	72.4% (active)	11%	81% (active)	85.5% (active)	2%	78% (active)	47.7%	5%	85% (active)	81.2% (active)	6%	88% (active)	82.9% (active)	-8%	77% (active)	92.8% (active)
Oc1c(N(Cc2ccccc2)Cc2ccccc2)ccc2cccnc12	-2%	96% (active)	98.4% (active)	-15%	96% (active)	98.5% (active)	-1%	97% (active)	98.6% (active)	-15%	95% (active)	96.2% (active)	-8%	97% (active)	98.8% (active)	1%	96% (active)	98% (active)
CCOC(=O)C(=O)CC(=O)C(Br)C(Br)c1ccc(Cl)cc1 (configuration not stated)	78% (active)	99% (active)	99.5% (active)	85% (active)	99% (active)	99.6% (active)	97% (active)	99% (active)	99.4% (active)	69%	100% (active)	99% (active)	92% (active)	99% (active)	99.3% (active)	90% (active)	99% (active)	99.5% (active)
O=C(NCCCl)N1CCC(CN=c2cc3n(-c4ccc(Cl)cc4)c4ccccc4nc-3cc2Nc2ccc(Cl)cc2)CC1	-33%	99% (active)	98.6% (active)	-5%	99% (active)	98.5% (active)	-22%	99% (active)	98.7% (active)	-56%	99% (active)	98.3% (active)	-11%	99% (active)	98.4% (active)	-34%	98% (active)	99% (active)
CCN1C(Cl)=NS(=O)(=O)c2ccccc21	17%	36%	-24.4%	24%	43%	-3.45%	22%	39%	-8.5%	19%	32%	-4%	19%	53%	-0.05%	25%	46%	21.2%
O=C(NNc1ncccn1)c1ccc(C(=O)NNc2ncccn2)cc1	-2%	99% (active)	2.75%	0%	100% (active)	2.1%	-3%	100% (active)	41.5%	7%	99% (active)	-25.6%	3%	99% (active)	-2.6%	2%	99% (active)	21.4%
O=C(N=Nc1cccc(Cl)c1)NNc1cccc(Cl)c1	12%	98% (active)	85.8% (active)	-11%	99% (active)	90.6% (active)	-9%	91% (active)	83.2% (active)	26%	99% (active)	83.5% (active)	-24%	99% (active)	86.3% (active)	-6%	98% (active)	85.4% (active)
Cc1cc(C)c(CCCC(=O)c2c(C)cc(C)cc2C)c(C)c1	-7%	28%	9.85%	-4%	1%	-1.6%	-7%	23%	9.85%	1%	-10%	29.1%	1%	6%	15.6%	-3%	-12%	9.75%
